About 83,000 compounds went through this panel and 20% of them were active in at least one assay; those are over-represented in the sample as a whole.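 Cells were grown in 96-well plates and exposed to the test compound at a single concentration for 48 hours; results are reported as percent growth, with values below 10 considered active.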 Unmarked numbers belong to inactive results. Calls of active or inactive are those of the source.
Columns and labels:
Test in all cases: NCI-60 one-dose screen, 48 h (100 = growth as untreated, 0 = no growth, -100 = all killed)
Conditions in all cases: 10 µM unless noted
HCT-15 colon = system: HCT-15 colon
HT29 colon = system: HT29 colon
SNB-75 CNS = system: SNB-75 CNS
SNB-19 CNS = system: SNB-19 CNS
U251 CNS = system: U251 CNS
PC-3 prostate = system: PC-3 prostate
SK-MEL-5 melanoma = system: SK-MEL-5 melanoma
UACC-62 melanoma = system: UACC-62 melanoma
LOX IMVI melanoma = system: LOX IMVI melanoma
SK-MEL-28 melanoma = system: SK-MEL-28 melanoma
EKVX NSCLC = system: EKVX NSCLC
SN12C renal = system: SN12C renal
UO-31 renal = system: UO-31 renal
ACHN renal = system: ACHN renal
CAKI-1 renal = system: CAKI-1 renal
A498 renal = system: A498 renal
CCRF-CEM leukemia = system: CCRF-CEM leukemia
MOLT-4 leukemia = system: MOLT-4 leukemia
TK-10 renal = system: TK-10 renal

Row | Structure (SMILES) | growth (HCT-15 colon) | growth (HT29 colon) | growth (SNB-75 CNS) | growth (SNB-19 CNS) | growth (U251 CNS) | growth (PC-3 prostate) | growth (SK-MEL-5 melanoma) | growth (UACC-62 melanoma) | growth (LOX IMVI melanoma) | growth (SK-MEL-28 melanoma) | growth (EKVX NSCLC) | growth (SN12C renal) | growth (UO-31 renal) | growth (ACHN renal) | growth (CAKI-1 renal) | growth (A498 renal) | growth (CCRF-CEM leukemia) | growth (MOLT-4 leukemia) | growth (TK-10 renal)
1 | O=c1ccn(C2OC(F)(CO)C(O)C2F)c(=O)[nH]1 (centres undefined) | 103% | 94.5% | 95.9% | 105% | 94.8% | 93.1% | 108% | 103% | 97.3% | 109% | 91.2% | 102% | 97.1% | 98.9% | 94.3% | 68.5% | 103% | 99.8% | 
2 | O=C1C2=C(CCN(Cc3ccccc3)C2)N2CCN=C2N1Cc1ccc(C(F)(F)F)cc1 | 13% | 31% | 38.1% | 27.7% | 21.8% | 20.3% | 14.2% | 18.4% | 29.2% | 47.1% | 20.6% | 23.1% | 25.4% | 31.3% | 28.6% | -0.0454% (active) | 52.6% | 59.8% | 37.7%
3 | CCOC(=O)c1nnn(C(Cc2ccccc2Cl)C(=O)OCC)c1C (centres undefined) | 107% | 86.8% | 89.5% | 104% | 96.1% | 94% | 101% | 99.9% | 104% | 111% | 106% | 104% | 89.7% | 104% | 90.8% | 103% | 88.5% | 94.6% | 96.6%
4 | CCNCCNc1cc(-c2ccc(Cl)cc2)c(C#N)c2nc3ccccc3n12 | -78.5% (active) | -32.2% (active) | -76.6% (active) | 36% | -53.2% (active) | 27.2% | -99.4% (active) | -82.7% (active) | -77.4% (active) | -90.2% (active) | 11.2% | 44.9% | -95.2% (active) | -60% (active) | 39.5% |  | -21.3% (active) | -28.7% (active) | -20.3% (active)
5 | Nc1nc(N)c(-c2ccc(Cl)cc2)c(/C=C/c2ccc([N+](=O)[O-])cc2)n1 | 66.3% | 63.8% | 78.3% | 75% | 82.9% | 32.4% | 79.6% | 83.1% | 60.6% | 95.7% |  | 93.6% | 41.7% | 90.8% | 86.3% | -3.32% (active) | 34.8% | 27.6% | 109%
6 | Clc1ccc(-c2nc(NCCc3ccccc3)nc3c(NCCc4ccccc4)cnn23)cc1 | 72.9% | 41.9% | 85.6% | 85.6% | 48.4% | 51.7% | 94.2% | 73.2% | 60.9% | 75.2% | 79.5% | 80.7% | 86.7% | 98.7% |  | 71.4% | 82.6% | 89.1% | 60.1%
7 | O=C1Nc2ccccc2SC1C1SC(=S)N(Cc2ccccc2)C1=O (centres undefined) | 103% | 12.9% | 51.4% | 107% | 98.3% | 88.4% | 95.9% | 98.5% | 86.2% | 58.8% | 105% | 99.5% | 73.1% | 108% | 78.2% | 109% | 51.1% | 67.3% | 21.8%
8 | O=C1C2=C(CCN(Cc3ccccc3)C2)N2CCN=C2N1Cc1ccc(F)cc1F | 20.4% | 34% | 46.7% | 30.1% | 21.3% | 21.3% | 27.5% | 44.5% | 39.3% | 57.9% | 30.2% | 28.8% | 32.5% | 35.6% | 32.9% | 14.6% | 56.7% | 74.1% | 44.8%
9 | Cc1ccc(-n2nnc(C3=NCCc4c3[nH]c3ccc(Cl)cc43)c2C)cc1 | 65.8% | 74.4% | 103% | 83.3% | 80% | 62.1% | 79.1% | 30.5% | 63% | 100% | 70.8% |  | 57.8% | 57.2% | 56.1% | 66.5% | 27.8% | 49.6% | 78.9%
10 | C[C@@H]1CC[C@@H]2[C@@H]1[C@H](OC(=O)/C=C/c1ccccc1)[C@]1(C3CCCCC3)C[C@@H](NC(=O)CO)[C@@]2(C)O1 | 99% | 86% | 85% | 104% | 111% | 94% | 104% | 97% | 100% | 98.8% |  | 59.2% | 72.1% | 50.2% | 91.7% | 44.9% | 99.2% | 88.9% | 92.3%
11 | O=C(CC12CC3CC(CC(C3)C1)C2)NCCOCCOCCOCCNC(=O)c1cc2c(o1)C(=O)c1ccccc1C2=O | -78.5% (active) | 1.17% (active) | -98.9% (active) | -0.887% (active) | -19.6% (active) | 13.1% | -98.4% (active) | -94.6% (active) | -52.4% (active) | -58.5% (active) | -27.1% (active) | -90.7% (active) | -68.5% (active) | -22.4% (active) | -27% (active) |  | 13% | 7.19% (active) | -3.88% (active)
12 | Cl.[Pt].[c-]1ccccc1-c1ccccn1.c1ccc(P(c2ccccc2)C([PH+](c2ccccc2)c2ccccc2)[PH+](c2ccccc2)c2ccccc2)cc1 | 7.95% (active) | 10.4% | 7.24% (active) | 27.6% | 10.7% | 9.46% (active) | -87.3% (active) | 16.8% | 12.1% | 34% | 10.8% | 9.75% (active) | -0.14% (active) | 4.96% (active) | -5.66% (active) |  | 14.5% | 13.8% | 21.1%
13 | N[C@@H]1CCC[C@H]1NCCCCN1C(=O)c2cccc3cccc(c23)C1=O | 81.8% | 33.8% | 84.4% | 85.5% | 59% | 61.6% | 93.1% | 95.7% | 24.4% | 89.5% | 85.6% | 73.7% | 56.2% | 52.9% | 81.3% | 34.8% | 98.4% | 30.8% | 76.6%
14 | N#Cc1c(-c2ccc(C(F)(F)F)cc2)cc(N2CC(O)C2)n2c1nc1ccccc12 | 85.7% | 74% | -18.5% (active) | 24.8% | 40.2% | 39.6% | 67.5% | 33.9% | 53.2% | 59.7% | 63.6% | 72.3% | 54.5% | 43.4% | 72.1% | -4.38% (active) | 102% | 103% | 64%
15 | O=C1Nc2ccc(Cl)cc2/C1=N/N=C/c1c[nH]c2ccccc12 | 66.9% | 86.9% | 58.1% | 86.3% | 70.9% | 93.8% | 87.7% | 43.1% | 74% | 102% | 22.6% | 80.5% | 40.9% | 49.8% | 28.9% |  | 85.7% | 92.1% | 75.8%
16 | O=C1CSC(c2ccccc2Cl)N1c1nnc(Cn2cnnc2)o1 (centres undefined) | 27.6% | 22.2% | 50.2% | 64.5% | 32.7% | 71.2% | 23.7% | 38.6% | 62.5% | 58.7% | 60.7% | 82% | 66.4% | 73.6% |  | 75.5% | 43.4% | 20.2% | 91.1%

Source: PubChem BioAssay (NCI)
